Inconclusive results are not listed. Values without a mark were called inactive. The source made the active and inactive calls. Calls come from the whole dose curve; as a rule, active = well fitted inhibition curve with a large enough effect; inconclusive = small, poorly fitted or top-dose-only effect, or effect the other way, or another doubt; inactive = no such curve, though single readings can be large or run the other way.
Assay: Confirmation Concentration-Response Assay for lipid storage modulators; note: nearly all actives have a fitted effect of over 80% in size;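 for activity change, negative = inhibition: -100% = full block of lipid deposition by 20 µM Triacsin C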
Conditions: Drosophila S3 cells, lipid droplet BODIPY/CellTracker ratio, 18-24 h; series mostly up to 46.1 µM; activity change, negative = inhibition: at the top concentration
Method in brief: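 Cells at 5,000/well received compound as a titration plus oleic acid (added as 400 uM solution) and were incubated 18–24 h at 24 °C. BODIPY 493/503 lipid signal and CellTracker Red cell count were read by 488-nm laser-scanning cytometry. Activity was normalised to 20 uM Triacsin C.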
Potency is the fitted concentration of half-maximal effect.

Row | SMILES | activity change, negative = inhibition [%] | Potency
1 | O=C(Nc1cccc(F)c1)NC1(C(=O)N2CCC(O)CC2)CCCCC1 | 23.6 | –
2 | CSCCC(NS(=O)(=O)c1ccc2c(c1)OCCO2)C(=O)N(C)Cc1ccc(C)cc1 (centres undefined) | -2.98 | –
3 | COc1cc(NC(=O)COc2ccccc2[N+](=O)[O-])ccc1NC(=O)c1cccs1 | – | 17.7 µM (active)
4 | COc1ccc(CCNC(=O)CSC2=NS(=O)(=O)c3ccccc3N2)cc1OC | 8 | –
5 | Cc1ccc(S(=O)(=O)N(C)C)cc1NC(=O)COC(=O)c1sc2cc(Cl)ccc2c1Cl | – | 14.1 µM (active)
6 | Cc1cc(C(=O)O[C@H]2[C@H](Cc3ccccc3)NS(=O)(=O)[C@H]3C[C@@H]4C=C[C@]23O4)ccc1[N+](=O)[O-] | -10.7 | –
7 | COc1cccc(C(=O)O[C@H]2[C@H](C)NS(=O)(=O)[C@H]3C[C@@H]4C=C[C@]23O4)c1 | 8.12 | –
8 | CCOC(=O)C1(Cc2ccc(Cl)cc2)CCN(C(C)Cc2ccc(O)c(OC)c2)CC1 (centres undefined) | – | 11.2 µM (active)
9 | O=C(Nc1ccc(S(=O)(=O)N2CCCCC2)cc1)c1ccc(CN2CCc3ccccc3C2)cc1 | – | 7.91 µM (active)
10 | CCOc1ccc(CCNC(=O)CN2C(=O)NC3(CCCCC3C)C2=O)cc1OCC (centres undefined) | -25.3 | –
11 | O=C1c2ccccc2C(=O)c2c(Nc3ccc(CCO)cc3)ccc(O)c21 | – | 25 µM (active)
12 | COc1cccc(-n2nnnc2SCC(=O)NCCc2ccc(OC)c(OC)c2)c1 | -22.7 | –
13 | COc1ccc2c(c1)O[C@@H](c1cccc(C(F)(F)F)c1)[C@H](OC(=O)NCCc1ccc(OC)c(OC)c1)C2=O | – | 4.99 µM (active)
14 | COc1ccc(CCNC(=O)Cn2cnc3c(cnn3-c3ccccc3Cl)c2=O)cc1OC | -8 | –

Source: PubChem BioAssay AID1569 (National Center for Advancing Translational Sciences (NCATS), 2009)
